Assay [1] is described as follows: qHTS assay to identify small molecule antagonists of the TGF-beta/Smad signaling pathway - cell viability counter screen (AID 1346824). Further: nearly all actives have a fitted effect of over 50% in size. In outline:
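SBE-bla HEK 293T cells were plated overnight at 37 C, then given compounds in DMSO plus TGF-beta1 (added as 0.25 ng/mL solution) for 5 hr. After the bla read, CellTiter-Glo was added to the same wells and luminescence read after 30 min at room temperature.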
In general terms: Quantitative high-throughput screening tests each substance at several concentrations.

A short description of assay [2]: qHTS assay to identify small molecule agonists of the TGF-beta/Smad signaling pathway - cell viability counter screen (AID 1346829). Further: top concentration of the series differs between compounds; nearly all actives have a fitted effect of over 45% in size. In outline:
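HEK 293T SBE-bla line, 5 hr compound exposure at 37 C, multiplexed CellTiter-Glo viability read by luminescence.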

The nature of assay [3]: qHTS assay to identify small molecule agonists of the TGF-beta/Smad signaling pathway (AID 1346859; active means well fitted activation curve with a large enough effect in the signal ratio in the repeat runs, not every such curve was filed as active; the % refers to the signal ratio; further: series mostly up to about 77 µM). Summed up:
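Read-out: fluorescence at 460 and 530 nm (405 nm excitation) after a 2 hr room-temperature incubation with beta-lactamase FRET substrate. SBE-bla HEK 293T cells had been treated with test compounds for 5 hr at 37 C.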

The target of assay [4] is Thyrotropin-releasing hormone receptor (Homo sapiens) (UniProt P34981). The assay can be described thus: qHTS assay to identify small molecule antagonists of the thyrotropin-releasing hormone receptor (TRHR) signaling pathway (AID 1346877; active means well fitted inhibition curve with a large enough effect in the repeat runs, not every such curve was filed as active; further: series mostly up to about 51 µM). Summed up: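 Calcium signal in dye-loaded TRHR/HEK293 cells; compounds added 5 min before TRH (1 nM final); fluorescence monitored 3 min at 1 s steps.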
Sequence of Thyrotropin-releasing hormone receptor (Homo sapiens) (P34981 whole entry, looked up): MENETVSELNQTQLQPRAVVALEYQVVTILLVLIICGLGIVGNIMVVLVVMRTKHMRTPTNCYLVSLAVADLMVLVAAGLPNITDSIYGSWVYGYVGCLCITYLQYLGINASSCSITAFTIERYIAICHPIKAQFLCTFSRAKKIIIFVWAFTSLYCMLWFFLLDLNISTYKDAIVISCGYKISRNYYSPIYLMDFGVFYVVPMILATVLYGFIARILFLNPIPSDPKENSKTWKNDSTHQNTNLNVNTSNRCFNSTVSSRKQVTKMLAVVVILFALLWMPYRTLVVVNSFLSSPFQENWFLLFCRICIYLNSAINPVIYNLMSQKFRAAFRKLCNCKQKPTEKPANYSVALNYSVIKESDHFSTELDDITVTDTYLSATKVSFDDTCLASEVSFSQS

Assay [5] has the same target. The experiment in a line: qHTS assay to identify small molecule agonists of the thyrotropin-releasing hormone receptor (TRHR) signaling pathway (AID 1346891; calls by dose curve;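 further: HEK293 cells expressing TRHR with calcium dye readout; series mostly up to about 58 µM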). Summed up:
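HEK293/TRHR cells, 1500 per well, 18 h 37 °C; Ca dye 2 h 37 °C; pin-tool compound addition (agonist mode); kinetic fluorescence 3 min, 1 s reads; 15 concentrations, triplicate.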

Assay [6] can be described thus: Human pregnane X receptor (PXR) small molecule agonists, qHTS cell viability counter screen (AID 1346977). Further: nearly all actives have a fitted effect of over 50% in size. In outline: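 Fluorescence read-out (CellTiter-Fluor) of viability in PXR-Luc HepG2 cells, multiplexed with the luciferase agonist read. Compounds in DMSO added after 5hr plating; 24hr total exposure at 37C, 5% CO2.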
A short description of assay [7]: Caspase-3/7 induction in HepG2 cells by small molecules, qHTS assay (AID 1346978). Further: nearly all actives have a fitted effect of over 15% in size. In outline: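 Wild-type HepG2 cells (2,000/well) were settled 5 h at 37 C, 5% CO2, then exposed to compounds in DMSO for 17 h. Caspase-3/7 activity was read by luminescence 30 min after adding Caspase-Glo 3/7 reagent at room temperature.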
A short description of assay [8]: Caspase-3/7 induction in CHO-K1 cells by small molecules, qHTS assay (AID 1346980). Further: nearly all actives have a fitted effect of over 15% in size. Summed up: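 Wild-type cells were seeded at 1,500 per well and settled 5 hr at 37 C, 5% CO2, then exposed to DMSO-dissolved compounds for 17 hr. Caspase-Glo 3/7 reagent was added, and luminescence was read after 30min at room temperature.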
Assay [9] is described as follows: Caspase-3/7 induction in HepG2 cells by small molecules, qHTS cell viability counter screen (AID 1346981). Further: series mostly up to about 92 µM; nearly all actives have a fitted effect of over 30% in size. In outline: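 After a 5-hr attachment period at 37 C and 5% CO2, wild-type HepG2 cells received compounds in DMSO. Sixteen hours later CellTiter-Fluor was dispensed and the fluorescent signal quantified after a further hour.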
Assay [10] in a line: Caspase-3/7 induction in CHO-K1 cells by small molecules, qHTS cell viability counter screen (AID 1346979). Further: nearly all actives have a fitted effect of over 35% in size. Further: potency means the concentration at half of the fitted maximal effect. In outline: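 CHO-K1 wt, 1,500 cells/well; 5hr pre-incubation 37C/5% CO2; compound pin transfer (DMSO); 16hr exposure; CellTiter-Fluor added, 1hr, fluorescence read.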

Results filed as inconclusive are left out. The source made the active and inactive calls. Unless noted, the call rests on the fitted dose curve; in most records, active means well fitted curve in the direction sought with a large enough effect in the repeat runs; inconclusive means weak or mixed curves; inactive means no such curve, though single readings can be large; an effect the other way counts as inactive or inconclusive. Positions of bridges follow the written chain, without caps; N, C: chain ends. Non-standard residues stand in square brackets, D forms with d. Residues, ends and D or L forms follow the SMILES beside them. hArg = N=C(N)NCCCC[C@H](N)C(=O)O; Mpa = O=C(O)CCS

As to `CCCCOCCOC(=O)COc1ccc(Cl)cc1Cl`, the compound was called inactive in assay [1], in assay [2], in assay [3], in [4], in [5] and in assay [6]. Also, the compound was called inactive in [7], in assay [8] and in assay [9].

As to `CC(O)COC(C)(C)C` (stereo not given), the outcome in assay [1], in assay [2], in [3], in assay [4], in assay [5] and in assay [6] was inactive. The result in assay [7], in assay [8] and in [9] was inactive. The Potency entry in assay [10] was “inactive”.

For the compound `CCCSSCCC`, the outcome in assay [1], in assay [2], in assay [3], in assay [4], in assay [5] and in [6] was inactive. Further, the compound was called inactive in [7], in assay [8] and in [9]. For the same compound, the Potency entry in assay [10] is “inactive”.

For the compound `CC(C)OC(=O)CCC(=O)OC(C)C`, the call in [1], in assay [2], in assay [3], in assay [4], in assay [5] and in assay [6] was inactive. In addition, the outcome in assay [7], in assay [8] and in [9] was inactive.

Consider `C/C=C(\C)C(C)=O`, for which the call in [1], in assay [2], in [3], in assay [4], in assay [5] and in assay [6] was inactive. Moreover, the call in assay [7], in assay [8] and in [9] was inactive.

As to `O=C=NCC1CCCC(CN=C=O)C1` (stereo not given), the compound was called inactive in assay [1], in assay [2], in assay [3], in assay [4], in assay [5] and in [6]. Moreover, the result in [7], in [8] and in assay [9] was inactive. For the same compound, the Potency result in assay [10] is “inactive”.

`COC(=O)c1cc(Cl)cc(Cl)c1`: the compound was called inactive in assay [1], in assay [2], in assay [3], in [4], in assay [5] and in [6]. Besides, the call in assay [7], in assay [8] and in [9] was inactive. Besides, the Potency entry in assay [10] was “inactive”.

Turning to `O=C(O)CNC(=O)CNC(=O)CNC(=O)CSC(=O)c1ccccc1`, the compound was classed as inactive in [1], in assay [2], in [3], in assay [4], in assay [5] and in [6]. Moreover, the result in assay [7], in assay [8] and in [9] was inactive.

For the compound `COc1cc(/C=C/C(N)=O)cc(OC)c1OC`, the call in assay [1], in assay [2], in assay [3], in assay [4], in assay [5] and in assay [6] was inactive. Also, the compound was classed as inactive in assay [7], in assay [8] and in assay [9].

As for `CC(C)Nc1ccccc1`, the outcome in assay [1], in assay [2], in assay [3], in [4], in [5] and in assay [6] was inactive. Further, the compound was classed as inactive in assay [7], in [8] and in assay [9]. Besides, in assay [10], the Potency entry is “inactive”.

Take `NC(=O)[C@@H]1CSSCCC(=O)N[C@@H](CCCCN=C(N)N)C(=O)NCC(=O)N[C@@H](CC(=O)O)C(=O)N[C@@H](Cc2c[nH]c3ccccc23)C(=O)N2CCC[C@H]2C(=O)N1` ([Mpa][hArg]GDWPC-NH2; disulfide 1-7): the result in assay [1], in assay [2], in assay [3], in assay [4], in assay [5] and in assay [6] was inactive. For the same compound, the compound was classed as inactive in [7], in assay [8] and in assay [9]. In addition, the Potency in assay [10] was 10.6 µM (active).

As to `C=Cc1ccc(C(C)(C)C)cc1`, the call in [1], in [2], in assay [3], in assay [4], in assay [5] and in [6] was inactive. For the same compound, the compound was called inactive in [7], in assay [8] and in [9].

In the case of `COc1nc(N)nc2nc[nH]c12`, the outcome in assay [1], in assay [2], in assay [3], in assay [4], in assay [5] and in [6] was inactive. In addition, the compound was called inactive in assay [7], in assay [8] and in assay [9]. Besides, the Potency result in assay [10] is “inactive”.

`CCC(=O)Oc1ccc2c(c1)CC[C@@H]1[C@@H]2CC[C@@]2(C)[C@H]1C[C@@H](OC(=O)CC)[C@@H]2OC(=O)CC`: the call in [1], in assay [2], in assay [3], in [4], in [5] and in assay [6] was inactive. The outcome in assay [7], in assay [8] and in assay [9] was inactive. For the same compound, the Potency entry in [10] was “inactive”.

As for `C[C@H]1[C@@H](c2ccccc2)NC(=O)N1C`, the call in assay [1], in assay [2], in assay [3], in assay [4], in assay [5] and in assay [6] was inactive. For the same compound, the compound was called inactive in assay [7], in assay [8] and in assay [9]. Besides, the Potency result in assay [10] is “inactive”.

`CCCCC1CCC(O)CC1` (stereo not given): the outcome in assay [1], in assay [2], in [3], in assay [4], in assay [5] and in assay [6] was inactive. Moreover, the outcome in assay [7], in assay [8] and in assay [9] was inactive. The Potency entry in assay [10] is “inactive”.

With `CCCCSCCCC`, the outcome in assay [1], in assay [2], in assay [3], in assay [4], in assay [5] and in assay [7] was inactive. In addition, the call in assay [8] and in assay [9] was inactive. The Potency result in assay [10] was “inactive”.

On to `CCCCCCCCCCCCCCCCCC#N`, for which the compound was classed as inactive in assay [1], in assay [2], in assay [3], in [6], in assay [7] and in assay [8]. Further, the result in assay [9] was inactive. Moreover, the Potency entry in [10] is “inactive”.

For `Cc1c(N)cccc1Cl`, the result in assay [1], in assay [2], in [3], in assay [4], in assay [5] and in assay [7] was inactive. Also, the outcome in assay [8] and in [9] was inactive. Besides, the Potency entry in [10] was “inactive”.

Take `C=CCN1C[C@H](C(=O)N(CCCN(C)C)C(=O)NCC)C[C@@H]2c3cccc4[nH]cc(c34)C[C@H]21`: the outcome in [1], in [2], in [3], in assay [4], in assay [5] and in assay [7] was inactive. In addition, the compound was called inactive in [8].

On to `C#CCN[C@@H]1CCc2ccccc21`, for which the compound was classed as inactive in assay [1], in assay [2], in [3], in assay [4], in [5] and in assay [7]. In addition, the compound was called inactive in assay [8] and in [9]. Also, the Potency result in [10] is “inactive”.

Turning to `CC1=C(C(=O)O)N2C(=O)[C@@H](NC(=O)[C@H](N)c3ccccc3)[C@H]2SC1`, the outcome in assay [1], in [2], in assay [3], in assay [4], in [5] and in assay [6] was inactive. The call in assay [8] and in assay [9] was inactive. In [10], the Potency entry is “inactive”.

For `CN1CCOC(c2ccccc2)c2ccccc2C1` (stereo not given), the compound was classed as inactive in [1], in assay [2], in [3], in [4], in [5] and in [7]. Further, the outcome in assay [8] and in [9] was inactive. Further, the Potency entry in [10] is “inactive”.

As for `Cc1ccc(C(=O)O)cc1[N+](=O)[O-]`, the call in [1], in assay [2], in assay [3], in [4], in assay [5] and in [7] was inactive. The compound was called inactive in [8] and in [9].

For the compound `CO[Si](CCCn1c(=O)n(CCC[Si](OC)(OC)OC)c(=O)n(CCC[Si](OC)(OC)OC)c1=O)(OC)OC`, the result in assay [1], in assay [2], in assay [3], in assay [4], in assay [5] and in assay [7] was inactive. The call in [8] and in assay [9] was inactive.

Source of the values: PubChem BioAssay (Tox21).
